# Assay outcomes from PubChem BioAssay.
# aSyn 5UTR act: Activators via SNCA 5'UTR binding, MLPCN; alpha-synuclein 5'UTR reporter, activators screen; 300,000 tested, 7.1% active; activity score, % (tested at 7.5 µM), hits read low; in the data active = activity score below about -60%
# Starred values were filed as active, the others as inactive. Only a sample is shown.
SMILES,aSyn 5UTR act
Cc1ccc(-n2nc(C)c3c(C)c(CCC(=O)Nc4ccc(CN5CCCC5)cc4)c(C)nc32)cc1,104
CCCCNc1c(-c2ccc(-c3cccc(Cl)c3)cc2)nc2ccccn12,-105*
CCC1CCC(NC(=O)Nc2cccc(OC)c2)CC1 (stereo not drawn),-193*
S=C(Nc1ccc(Nc2ccccc2)cc1)NN1CCOCC1,-99*
Cc1ccc2cc(C#N)c(SCC(=O)N3CCCC3)nc2c1,-81*
O=C(CSc1ccc(-c2nc3ccccc3[nH]2)cn1)Nc1ccc2c(c1)OCCO2,-235*
COC(=O)CSc1nc2cc(C)cc(C)c2cc1C#N,-180*
c1ccc2[nH]c(NN=C3CCCCCC3)nc2c1,-114*
O=c1[nH]c2cc3c(cc2cc1CN(Cc1nnnn1C1CCCC1)C1CCCC1)OCCO3,-79*
Cc1ccc(O)c(-c2cc(-c3ccccc3F)[nH]n2)c1,-115*
CSc1ccccc1OCc1cc(C(=O)N(C)Cc2ccc(C)o2)no1,-123*
CC1CCN(c2oc(-c3cccc4ccccc34)nc2C#N)CC1,-142*
CN(C)CCN(C(=O)c1ccc2c(c1)CCCC2)c1nc2cc3c(cc2s1)OCCO3,-75*
Fc1ccc(/C=N/NC(=S)Nc2cccnc2)cc1F,-86*
Clc1ccccc1CSc1cc2c(nn1)-c1ccccc1CC2,-132*
c1ccc2cc(-c3cc4ccccn4c3)ccc2c1,-98*
S=C(NCC1CCCO1)Nc1ccc(Cl)cc1 (stereo not drawn),-72*
Cc1nc2cc(NC(=O)NCCC3=CCCCC3)ccc2o1,-151*
Cc1ccc(-c2cnn(-c3cccc([N+](=O)[O-])c3)c2N)cc1,-105*
c1ccc(-c2csc(-n3cccn3)n2)cc1,-130*
O=C(Cc1ccccc1)Nc1ccc(-c2nnc(-c3ccco3)o2)cc1,-77*
CCc1[nH]nc(C(=O)N/N=C/c2ccncc2)c1C,-70*
O=[N+]([O-])/C(C(Cl)=C(Cl)Cl)=C(/Sc1ccccc1)N1CCCCC1,-78*
CCOC(=O)c1cccc(NC(=O)c2cc3ccccc3o2)c1,-110*
COc1ccc(/C=C/C(=O)C2C(=O)C=C(C)OC2=O)cc1O (stereo not drawn),-243*
SMILES,aSyn 5UTR act
N#C/C(=C\c1ccc(OCc2ccc(Br)cc2)cc1)C(=O)Nc1cccc(C(=O)O)c1,-76*
O=C(c1cnn(-c2ccccc2)c1)c1ccccc1O,-106*
CCCn1cccc(C(=O)Nc2ccc(OC)cc2)c1=O,-82*
Cc1ccc(-c2cc(N)n(-c3ccc(F)cc3)n2)cc1,-147*
COc1ccc(NC(=O)O/N=C/c2ccccc2)cc1,-140*
CC(NC(=O)c1cc(COc2ccccc2)on1)c1nccs1 (stereo not drawn),-169*
CCc1cccc2c1Sc1ccccc1CC2N1CCNCC1 (stereo not drawn),104
Cc1nc(C(=O)Nc2ccccc2)sc1C(=O)Nc1ccccc1,-166*
CC(C)c1nnc(NC(=O)COc2ccccc2[N+](=O)[O-])s1,-154*
COc1ccc(N=C2C(=Nc3ccc(OC)cc3)N(c3ccccc3)C(=S)N2C(=O)c2ccc(Cl)cc2)cc1,-200*
O=C(Nc1ccc2c(c1)OCO2)C1COc2ccccc2O1 (stereo not drawn),-177*
Cc1ccc(C(=O)Nc2nc(C)c(C)s2)o1,-114*
COc1cc(CNC(=O)c2cccc(COc3ccc(Cl)cc3)c2)cc(OC)c1,-77*
COc1ccc(C(=O)C(CCC(CNC(C)(C)C)C(=O)c2ccc(OC)cc2)CNC(C)(C)C)cc1 (stereo not drawn),65
COc1cccc(NC(=S)N2CCC(c3ccc(C)cc3)C2)c1 (stereo not drawn),-66*
COc1ccc(-c2cn3c(C)c(C(=O)Nc4cccc(NC(C)=O)c4)sc3n2)cc1,-100*
Cc1ccc(C)c(NC(=O)c2cc3ccccc3o2)c1,-172*
O=C(N/N=C/c1cccc(F)c1)NC1CCCCC1,-76*
CCOC(=O)c1cnc(-n2nc(C)cc2C)nc1NNc1cc(-c2ccccc2)nc(C)n1,93
O=C(NNC(=S)Nc1ccccc1)c1ccc(O)cc1,-131*
CCCOc1ccc(N2C(=O)CC(N(O)c3ccccc3)C2=O)cc1 (stereo not drawn),-77*
CN(CC(=O)Nc1ccc(Cl)c(S(=O)(=O)N(C)C)c1)Cc1ccccc1,-109*
O=C(c1ccccc1)c1coc2c1C(=O)c1ccccc1C2=O,-80*
CCOC(=O)Nc1ccc2nc3n(c(=O)c2c1)CCCCC3,-79*
CCC(C)c1ccc(NC(=O)C2CC3CCC2C3)cc1 (stereo not drawn),-99*
SMILES,aSyn 5UTR act
COc1ccc2cc3cc(C(=O)NC(C)C)oc3nc2c1,-142*
COc1cccc(C(=O)/C=C/c2ccc(OCC#N)c(OC)c2)c1,-121*
Nc1nc(Nc2ccccc2)sc1C(=O)c1ccccc1,-121*
N=C1C(c2nc3ccccc3s2)=C(O)CN1Cc1ccccc1,-342*
Oc1ccc(C=Nc2ccccc2-c2nc3ccccc3[nH]2)cc1,-142*
Cn1/c(=N\NC(=O)c2ccccc2Cl)sc2ccccc21,-89*
CCN(CC)C(=O)N1c2ccccc2C=Cc2ccccc21,-101*
Oc1ccc(-c2cccc(-c3ccc(O)cc3)n2)cc1,-68*
Cc1cc(=O)oc2c(C(=O)/C=C\c3cccs3)c(O)ccc12,-89*
CCOC(=O)c1cccc(NC(=O)c2cccs2)c1,-65*
O=C(O)c1cnn(-c2nc(-c3ccc(Br)cc3)cs2)c1C(F)(F)F,-96*
Cc1c(C(=O)O)cccc1-c1ccc(C=O)o1,-80*
FC(F)(F)c1cc(Cl)c2nc(-c3ccccc3)cn2c1,-80*
N#CCC(=O)Nc1ccc(C(=O)OCC(=O)c2ccc3c(c2)OCCO3)cc1,-112*
Cc1cc(C)nc(Nc2nc3ccccc3[nH]2)n1,-109*
C/C(CC(=O)Nc1ccc(OCc2ccccc2)cc1)=N\NC(=O)C(=O)Nc1ccc(C)c(Cl)c1,-69*
O=C(CCl)Nc1ccc(N=Nc2ccccc2)cc1,-63*
CN(C)/N=C/C=C1\CCC/C(=C\c2ccc(F)c(F)c2)C1=O,-422*
CCNC(=O)CCCOc1ccc(Cl)cc1Cl,-82*
c1ccc2oc(NC3=NCN(C4CCCCC4)CN3)nc2c1,-174*
COc1ccccc1-c1nn2c(-c3ccco3)nnc2s1,-196*
Clc1ccc(-c2nc(Cc3ccccc3)no2)cc1,-141*
O=C(Nc1ncc(Cc2cccc(Cl)c2)s1)c1cccs1,-192*
Cc1ccc(C(=O)Nc2cc(Cl)ccc2OC(=O)c2ccc(C)cc2)cc1,-227*
Cc1cc(=O)oc2cc(NC(=O)CCOc3ccccc3)ccc12,-82*
SMILES,aSyn 5UTR act
Cc1ccc(-n2nnc(-c3cccnc3Cl)n2)cc1,-78*
CC1CCCCN1C(=O)c1cc(-c2ccc(Cl)c(Cl)c2)on1 (stereo not drawn),-222*
CNc1oc(/C=C/c2cccc(OC)c2)nc1C#N,-180*
CCOc1ccc(NC(=O)c2ccccc2-c2ccccc2C(=O)O)cc1,-63*
CN(C)/C=C(\C#N)C(=O)Nc1ccc(F)cc1,-96*
CCOC(=O)c1c(C)nc2sc(C(=O)Nc3ccccc3)c(N)c2c1-c1ccc(OC)cc1,-191*
O=[N+]([O-])c1nn(-c2ccc3c(c2)OCCO3)n(O)c1=NCc1ccc(F)cc1Cl,-140*
CCOC(=O)c1c(C)[nH]c(N=Nc2ccccc2)c1C,-143*
